The list is not random: actives were taken first. Their share in the collection is about 8%.
Coupling enz = qHTS Assay for Inhibitors of Fructose-1,6-bisphosphate Aldolase from Giardia Lamblia: Coupling assay counterscreen. coupling enzyme system counterscreen, AmpLite Red fluorescence. 290,000 compounds, 0.67% hits. activity change, negative = inhibition, % at 58.2 µM, hits read low; in the data active = activity change below about -30%
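Compounds tested against the coupling enzymes alone at 57.5 uM final; readout was AmpLite Red fluorescence (525/598 nm) after 20 min at RT.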
RORgamma inh = qHTS for inhibitors of ROR gamma transcriptional activity. Nuclear receptor ROR-gamma (Mus musculus), P51450. Drosophila S2 Gal4-RORgamma UAS-luciferase reporter, 20 h. Potency, µM (titrated, usually from 53.6 µM), for inactives: top-dose activity change, negative = inhibition, actives largely listed as inhibitors. 310,000 compounds, 5.4% hits; note: potency is the fitted concentration of half-maximal effect; nearly all actives have a fitted effect of over 60% in size
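Schneider cells (Drosophila), stable Gal4 DBD–ROR gamma + UAS-luc; 1 hr cmpd preincubation; Cu2+ induction 700 uM final; 20 hr ambient; luminescence.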
ELG1 repair inh = qHTS screen for small molecules that inhibit ELG1-dependent DNA repair in human embryonic kidney (HEK293T) cells expressing luciferase-tagged ELG1; 330,000 compounds, 2.3% hits; AID 504467, 2011; Potency, µM (top dose mostly 46.1 µM), inactives show at the top dose activity change, negative = inhibition, actives largely listed as inhibitors; HEK293T ELG1-luciferase reporter, luminescence, 16 h; DNA damage induced by 5-fluorouridine; note: potency is the fitted concentration of half-maximal effect; nearly all actives have a fitted effect of over 55% in size
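DMSO vehicle served as the neutral condition. Each well held 2,000 cells given 5-fluorouridine plus compound; after 16 hr at 37 °C/5% CO2, ONE-Glo was added and luciferase measured 30 min later.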
VP16 counter = VP16 counterscreen qHTS for inhibitors of ROR gamma transcriptional activity. Drosophila S2 Gal4-VP16 UAS-luciferase, luminescence, 20 h. 310,000 compounds, 3.5% hits. AID 2546, 2010. Potency, µM (highest dose often 53.6 µM), without a hit: top-dose activity, negative = inhibition, usual class: inhibitors;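 note: Gal4-VP16 expression switched on by copper sulfate through the metallothionein promoter; potency is the fitted concentration of half-maximal effect; nearly all actives have a fitted effect of over 50% in size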
TSHR antagonist = Antagonists of the Thyroid Stimulating Hormone Receptor: HTS campaign; 330,000 compounds, 0.2% hits; TSHR-expressing cells, TSH-stimulated cAMP HTRF, 2 h; stronger effect = lower value; activity change, negative = inhibition, % at 11.5 µM;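 active = activity change below a set negative limit, meaning inhibition stronger than a set level, cut at about -70% in these data; inconclusive = activity change between two set negative limits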
Target sequence (P16473 whole entry, looked up): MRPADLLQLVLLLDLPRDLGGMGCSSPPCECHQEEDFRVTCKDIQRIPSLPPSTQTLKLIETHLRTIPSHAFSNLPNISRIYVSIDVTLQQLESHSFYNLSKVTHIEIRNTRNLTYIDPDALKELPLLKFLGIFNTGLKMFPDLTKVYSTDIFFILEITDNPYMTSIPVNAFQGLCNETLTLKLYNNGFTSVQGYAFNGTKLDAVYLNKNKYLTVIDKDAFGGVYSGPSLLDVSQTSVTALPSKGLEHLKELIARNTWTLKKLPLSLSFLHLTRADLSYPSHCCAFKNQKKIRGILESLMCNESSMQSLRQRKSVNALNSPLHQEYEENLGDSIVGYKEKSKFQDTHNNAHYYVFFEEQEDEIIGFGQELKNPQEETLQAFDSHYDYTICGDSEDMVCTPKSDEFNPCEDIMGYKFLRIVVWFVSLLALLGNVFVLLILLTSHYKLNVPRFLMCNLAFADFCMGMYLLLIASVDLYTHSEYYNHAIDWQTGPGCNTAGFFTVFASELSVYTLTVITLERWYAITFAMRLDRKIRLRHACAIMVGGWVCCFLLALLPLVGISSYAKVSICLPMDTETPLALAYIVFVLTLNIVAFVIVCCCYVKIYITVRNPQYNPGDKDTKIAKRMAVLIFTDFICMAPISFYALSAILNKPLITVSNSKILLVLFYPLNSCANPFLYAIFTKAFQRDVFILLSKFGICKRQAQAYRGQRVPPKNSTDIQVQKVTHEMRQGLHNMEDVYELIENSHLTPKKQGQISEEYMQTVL
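Competitive HTRF cAMP read-out (cryptate anti-cAMP antibody, cAMP-d2; 30 min, room temperature) in freshly harvested TSHR cells. Compounds added before TSH at EC80 (4nM final), followed by 2 hours' incubation at 37 deg C.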
Numbers without * were called inactive; u = inconclusive; x = no result given; [ ] = remark or other dose. Unless noted, calls come from the whole dose curve; as a rule, active = well fitted curve in the direction sought with a large enough effect; inconclusive = small, poorly fitted or top-dose-only effect, or another doubt; inactive = no such curve, though single readings can be large; an effect the other way counts as inactive or inconclusive. % is set by controls: 0 for no effect and ±100 for the full control effect.

SMILES | Coupling enz | RORgamma inh | ELG1 repair inh | VP16 counter | TSHR antagonist
CCN(Cc1nc2ccccc2c(=O)[nH]1)C(=O)COc1ccccc1Cc1ccccc1 | x | x | -13.1% | x | -11.2
Cc1ccc2nc(-c3ccc(NC(=O)COC(=O)c4ccc([N+](=O)[O-])o4)cc3)sc2c1 | 1.9 | 0.1µM* | u | 5.01µM* | 3.9
CCCn1c(-c2cccs2)nc2ccccc21 | -11.6 | 4.47µM* | u | 17.8µM* | 22.1
Cc1cccc(NC(=O)CN(CC2CCCO2)C(=O)c2oc3ccccc3c2C)c1C (stereo unspecified) | x | x | u | x | 0.0
COc1cc(OC)c(N(C)S(=O)(=O)c2cccc(C(=O)OCC(=O)c3c[nH]c4ccccc34)c2)cc1Cl | -3.9 | 7.8% | 20.6µM* | 5.3% | -28.2
COC(=O)[C@@]12CCCCN1[C@H](c1ccc(-c3ccc(F)cc3)cc1)[C@@H]1C(=O)N(C)C(=O)[C@@H]12 | x | x | -29.0% | x | -1.0
CCn1c(-c2ccc3[nH]c(C)c(C)c3c2)n[nH]c1=S | 0.0 | 11.2µM* | 11.4% | 12.6µM* | -5.3
O=C(CCN1CCN(c2ccccc2)CC1)N/N=C/c1ccccc1O | 0.1 | 2µM* | u | 6.31µM* | -9.8
NCCC[C@@H](CC(=O)N[C@@H]1CCNC[C@H]1C(=O)N[C@H](CC(=O)N[C@@H](CCC(=O)O)CC(=O)O)Cc1c[nH]c2ccccc12)NC(=O)C[C@H](Cc1ccccc1)NC(=O)[C@@H]1CCCC[C@H]1N | 0.9 | -12.6% | x | -1.9% | x
Cc1cc(C(=O)COC(=O)c2ccc(N)c([N+](=O)[O-])c2)c(C)n1-c1ccc2c(c1)OCO2 | -2.8 | u | 14.9% | u | -23.6
O=C(Cn1cnc2ccccc21)Nc1cccc(S(=O)(=O)N2CCCC2)c1 | x | x | 4.9% | x | -12.6
COc1cccc(/C=N/Nc2nc(Nc3ccc([N+](=O)[O-])cc3)nc(N3CCCC3)n2)c1O | -5.7 | 4.47µM* | 6.51µM* | -13.6% | -14.4
O=C(N/N=C/c1cc(Cl)cc([N+](=O)[O-])c1O)NC12CC3CC(CC(C3)C1)C2 | 3.0 | 3.98µM* | -27.6% | u | 0.4
CCSc1nccc(-c2nn(-c3ccc(C)cc3)ccc2=O)n1 | -0.1 | -2.0% | 10.3µM* | -11.5% | -5.6
COc1ccc(-c2cc(=Nc3ccc(C(=O)O)cc3)c3cc(C)ccc3o2)cc1 | 0.9 | -39.0% | u | u | -2.6
CN(Cc1ccc(F)cc1)Cc1nc(CCc2ccccc2)no1 | 0.4 | 1.1% | 17.4% | -7.7% | -20.0
COc1ccc(CNC(=O)c2ccc(Cn3nc(C)cc3C)o2)cc1 | 2.4 | -25.3% | -8.5% | -8.3% | -4.7
CCOc1cccc(CN2CCC(CCC(=O)NC3CC3)CC2)c1O | 2.5 | -14.7% | 1.1% | -5.4% | 18.2
CCc1ccc(/C=N/NC(=O)c2cc(C3CC3)nc3ccc(Br)cc23)s1 | 6.7 | 2.24µM* | 7.31µM* | 1.58µM* | 5.2
O=c1[nH]c(Cc2ccccn2)nc2scc(-c3ccccc3Cl)c12 | 2.0 | 6.31µM* | u | 11.2µM* | -5.7
C=CCCCCCCCCCCC/C=C/C(O)COC(C)=O (stereo unspecified) | 1.4 | -9.5% | x | -0.4% | x
COc1ccc2[nH]cc(CCNc3ccnc(-c4cccc(NS(C)(=O)=O)c4)n3)c2c1 | -3.7 | 22.9% | x | -6.8% | x
COC(=O)c1ccc(C(NC(=O)OCc2ccccc2)/C(C)=C/[C@@H](C)C(=O)N(C)Cc2cccnc2)cc1 (stereo partly specified) | 0.7 | u | x | -0.2% | x
CN1CCc2c(sc3c2C(=O)NC(c2ccccn2)N3)C1 (stereo unspecified) | -61.5* | -13.7% | 20.8% | 0.3% | 20.8
COc1ccc(-c2cc(C(F)(F)F)n3ncc(C(=O)N4CCc5ccccc5C4)c3n2)cc1 | -2.7 | u | 11.6µM* | -2.5% | -8.5
CCn1ncc(Br)c1C(=O)Nc1ccc(OC(F)(F)F)cc1 | 0.5 | 33.6% | 0.3% | -0.9% | 2.8
CN(C)c1nc(N/N=C/c2ccccc2O)nc(Nc2ccc(F)cc2)n1 | -9.2 | 0.224µM* | u | 1.12µM* | -9.6
COc1ccc(-c2noc(CCCC(=O)NC3CCCCC3)n2)cc1 | 0.4 | 78.8% | -1.2% | 15.8µM* | -13.5

High-throughput results (PubChem BioAssay)
